Measured values reported in PubChem BioAssay AID1159580 (chemical genetic matrix, 2015).
Where “and” joins values, the source holds several entries; their conditions need not be identical. Equal values may be shown once. Out of some 5,500 compounds screened, about 2,000 (36%) were called active. About 18% were inconclusive and are not listed. Rule as the data show it: active = normalized growth mostly below about 0.91 (no sharp cut-off); inconclusive = no clear call, values can overlap the other calls; inactive = mostly above about 0.92. This is one part of the list.

Experiment: chemical genetic growth profiling, strain panel (AID 1159580);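 also: tested at 20 µM; growth read once vehicle control cultures reached saturation at 30 °C; 1 = growth at the plate median or of vehicle wells; lower values mean less growth of the strain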
Details: S. cerevisiae deletion strains, growth OD

Measured: normalized growth

Cc1cc(C(C)(C)CC(C)(C)C)ccc1OCCOCC[N+](C)(C)Cc1ccccc1
active: locus YAL013W, strain DEP1, active compounds read low 0.056 | locus YAL021C, strain ccr4, active compounds read low 0.0621 | locus YAL026C, strain drs2, active compounds read low 0.0577 | locus YAL030W, strain snc1, active compounds read low 0.0548 | locus YBL061C, strain skt5, active compounds read low 0.0577 | locus YBR009C, strain hhf1, active compounds read low 0.0593 | locus YBR021W, strain FUR4, active compounds read low 0.0884 | locus YBR023C, strain chs3, active compounds read low 0.0588 | locus YBR171W, strain sec66, active compounds read low 0.0729 | locus YBR229C, strain ROT2, active compounds read low 0.0513 | locus YBR231C, strain swc5, active compounds read low 0.0584 | locus YBR279W, strain paf1, active compounds read low 0.0568 | locus YCL011C, strain gbp2, active compounds read low 0.0539 | locus YCL016C, strain dcc1, active compounds read low 0.0604 | locus YCL029C, strain bik1, active compounds read low 0.0578 | locus YCL061C, strain MRC1, active compounds read low 0.0639 | locus YCL069W, strain vba3, active compounds read low 0.0588 | locus YCR088W, strain abp1, active compounds read low 0.0592 | locus YDL005C, strain med2, active compounds read low 0.0722 | locus YDL035C, strain GPR1, active compounds read low 0.0517 | locus YDL040C, strain nat1, active compounds read low 0.0573 | locus YDL074C, strain BRE1, active compounds read low 0.0803 | locus YDL101C, strain DUN1, active compounds read low 0.0608 | locus YDL134C, strain PPH21, active compounds read low 0.0535 | locus YDL185W, strain tfp1, active compounds read low 0.0735 | locus YDL192W, strain arf1, active compounds read low 0.0575 | locus YDR001C, strain nth1, active compounds read low 0.0561 | locus YDR069C, strain doa4, active compounds read low 0.0594 | locus YDR101C, strain arx1, active compounds read low 0.0572 | locus YDR137W, strain rgp1, active compounds read low 0.0892 | locus YDR159W, strain sac3, active compounds read low 0.0785 | locus YDR162C, strain NBP2, active compounds read low 0.0508 | locus YDR195W, strain ref2 0.112 | locus YDR297W, strain sur2, active compounds read low 0.0548 | locus YDR318W, strain mcm21, active compounds read low 0.0609 | locus YDR334W, strain swr1, active compounds read low 0.0602 | locus YDR335W, strain msn5, active compounds read low 0.0584 | locus YDR388W, active compounds read low 0.0542 | locus YDR392W, strain spt3, active compounds read low 0.0691 | locus YDR502C, strain sam2, active compounds read low 0.0626 | locus YEL003W, strain gim4, active compounds read low 0.0521 | locus YEL037C, strain rad23, active compounds read low 0.0554 | locus YEL061C, strain CIN8 (second series), active compounds read low 0.0588 | locus YEL061C, strain CIN8, active compounds read low 0.0504 | locus YER015W, strain faa2, active compounds read low 0.0619 | locus YER016W, strain bim1, active compounds read low 0.0588 | locus YER110C, active compounds read low 0.0699 | locus YER111C, strain swi4, active compounds read low 0.0695 | locus YER155C, strain BEM2 (second series), active compounds read low 0.0851 | locus YER155C, strain BEM2, active compounds read low 0.0684 | locus YER167W, strain BCK2, active compounds read low 0.0531 | locus YFR010W, strain ubp6, active compounds read low 0.0641 | locus YGL078C, strain dbp3, active compounds read low 0.0843 | locus YGL086W, strain mad1, active compounds read low 0.0561 | locus YGL167C, strain pmr1, active compounds read low 0.0723 | locus YGL173C, strain kem1, active compounds read low 0.0635 | locus YGL227W, strain vid30, active compounds read low 0.0611 | locus YGL240W, strain doc1, active compounds read low 0.0709 | locus YGL248W, strain PDE1, active compounds read low 0.05 | locus YGL253W, strain hxk2, active compounds read low 0.0523 | locus YGR135W, strain pre9, active compounds read low 0.0617 | locus YGR252W, strain gcn5, active compounds read low 0.165 | locus YHR013C, strain ard1, active compounds read low 0.0989 | locus YHR027C, strain rpn1, active compounds read low 0.0592 | locus YHR030C, strain SLT2, active compounds read low 0.0522 and 0.101 | locus YHR079C, strain IRE1 (second series), active compounds read low 0.0549 | locus YHR079C, strain IRE1, active compounds read low 0.104 | locus YHR094C, strain hxt1, active compounds read low 0.0561 | locus YHR129C, strain ARP1, active compounds read low 0.0578 | locus YHR142W, strain chs7, active compounds read low 0.072 | locus YHR200W, strain rpn10, active compounds read low 0.0568 | locus YIL066C, strain RNR3, active compounds read low 0.054 | locus YIL073C, strain SPO22, active compounds read low 0.12 | locus YIL125W, strain kgd1, active compounds read low 0.0749 | locus YIR030C, strain dcg1, active compounds read low 0.0563 | locus YJL092W, strain hpr5, active compounds read low 0.0568 | locus YJL095W, strain BCK1 (second series), active compounds read low 0.0554 | locus YJL095W, strain BCK1, active compounds read low 0.0585 and 0.103 | locus YJL115W, strain asf1, active compounds read low 0.0691 | locus YJL129C, strain trk1, active compounds read low 0.0794 | locus YJL134W, strain LCB3, active compounds read low 0.0506 | locus YJL154C, strain vps35, active compounds read low 0.0594 | locus YJL164C, strain tpk1, active compounds read low 0.057 | locus YJL166W, strain qcr8, active compounds read low 0.0596 | locus YJL168C, strain set2, active compounds read low 0.0557 | locus YJL187C, strain SWE1 (second series), active compounds read low 0.0514 | locus YJL187C, strain SWE1, active compounds read low 0.0563 | locus YJR043C, strain POL32, active compounds read low 0.0648 | locus YJR066W, strain TOR1, active compounds read low 0.00362 | locus YKL009W, strain mrt4, active compounds read low 0.213 | locus YKL068W, active compounds read low 0.172 | locus YKL085W, strain MDH1 (second series), active compounds read low 0.0866 | locus YKL085W, strain MDH1, active compounds read low 0.0866 | locus YKL160W, strain elf1, active compounds read low 0.0603 | locus YKR001C, strain vps1, active compounds read low 0.0608 | locus YKR026C, strain gcn3, active compounds read low 0.0637 | locus YKR091W, strain srl3, active compounds read low 0.0576 | locus YLL001W, strain dnm1, active compounds read low 0.0592 | locus YLL026W, active compounds read low 0.056 | locus YLL041C, strain sdh2, active compounds read low 0.0575 | locus YLR027C, strain aat2, active compounds read low 0.0549 | locus YLR039C, strain RIC1, active compounds read low 0.0893 | locus YLR058C, strain SHM2, active compounds read low 0.052 | locus YLR102C, strain apc9, active compounds read low 0.0571 | locus YLR113W, strain HOG1, active compounds read low 0.119 | locus YLR221C, strain rsa3, active compounds read low 0.0575 | locus YLR258W, strain gsy2, active compounds read low 0.0566 | locus YLR262C, strain YPT6 (second series), active compounds read low 0.0719 | locus YLR262C, strain YPT6, active compounds read low 0.0979 | locus YLR268W, strain sec22, active compounds read low 0.0813 | locus YLR320W, strain mms22, active compounds read low 0.0724 | locus YLR330W, strain CHS5, active compounds read low 0.0528 | locus YLR342W, strain FKS1 (second series), active compounds read low 0.0706 | locus YLR342W, strain FKS1, active compounds read low 0.0618 | locus YLR357W, strain rsc2, active compounds read low 0.114 | locus YLR370C, strain arc18, active compounds read low 0.0577 | locus YLR371W, strain rom2, active compounds read low 0.0597 | locus YLR384C, strain iki3, active compounds read low 0.0598 | locus YLR418C, strain cdc73, active compounds read low 0.0929 | locus YML016C, strain PPZ1, active compounds read low 0.0514 | locus YML032C, strain rad52, active compounds read low 0.0687 | locus YML120C, strain ndi1, active compounds read low 0.0557 | locus YML124C, strain tub3, active compounds read low 0.0571 | locus YMR058W, strain fet3, active compounds read low 0.0582 | locus YMR078C, strain ctf18, active compounds read low 0.0671 | locus YMR125W, strain sto1, active compounds read low 0.073 | locus YMR129W, active compounds read low 0.0561 | locus YMR205C, strain PFK2, active compounds read low 0.0818 | locus YMR223W, strain ubp8, active compounds read low 0.0638 | locus YMR231W, strain pep5, active compounds read low 0.0634 | locus YMR307W, strain GAS1, active compounds read low 0.113 | locus YNL067W, strain RPL9B, active compounds read low 0.051 | locus YNL071W, strain lat1, active compounds read low 0.0592 | locus YNL153C, strain GIM3, active compounds read low 0.0542 | locus YNL183C, strain NPR1, active compounds read low 0.00188 | locus YNL209W, strain ssb2, active compounds read low 0.0576 | locus YNL233W, strain BNI4, active compounds read low 0.0574 | locus YNL248C, strain rpa49, active compounds read low 0.0804 | locus YNL250W, strain rad50, active compounds read low 0.109 | locus YNL271C, strain bni1, active compounds read low 0.0656 | locus YNL298W, strain CLA4, active compounds read low 0.0604 | locus YNL307C, strain MCK1, active compounds read low 0.0681 | locus YNL322C, strain KRE1 (second series), active compounds read low 0.0636 | locus YNR049C, strain mso1, active compounds read low 0.0552 | locus YNR052C, strain pop2, active compounds read low 0.0587 | locus YOL006C, strain TOP1, active compounds read low 0.115 | locus YOL147C, strain pex11, active compounds read low 0.0557 | locus YOR001W, strain rrp6, active compounds read low 0.0651 | locus YOR061W, strain CKA2, active compounds read low 0.0485 | locus YOR069W, strain VPS5, active compounds read low 0.0867 | locus YOR070C, strain gyp1, active compounds read low 0.0566 | locus YOR080W, strain dia2, active compounds read low 0.0634 | locus YOR083W, strain WHI5, active compounds read low 0.0581 | locus YOR106W, strain vam3, active compounds read low 0.0627 | locus YOR136W, strain idh2, active compounds read low 0.0687 | locus YOR144C, strain elg1, active compounds read low 0.0552 | locus YOR184W, strain ser1, active compounds read low 0.0763 | locus YOR231W, strain MKK1, active compounds read low 0.103 | locus YOR265W, strain rbl2, active compounds read low 0.055 | locus YOR270C, strain vph1, active compounds read low 0.0945 | locus YOR290C, strain snf2, active compounds read low 0.0584 | locus YOR316C, strain cot1, active compounds read low 0.056 | locus YPL051W, strain arl3, active compounds read low 0.0608 | locus YPL055C, strain LGE1, active compounds read low 0.0718 | locus YPL078C, strain atp4, active compounds read low 0.0619 | locus YPL106C, strain sse1, active compounds read low 0.0907 | locus YPL240C, strain hsp82, active compounds read low 0.057 | locus YPL256C, strain CLN2, active compounds read low 0.105 | locus YPR119W, strain clb2, active compounds read low 0.0584 | locus YPR141C, strain kar3, active compounds read low 0.0826 | locus YPR163C, strain tif3, active compounds read low 0.0658 | locus YPR167C, strain met16, active compounds read low 0.059 | strain wtn01, active compounds read low 0.0645
